From PubChem BioAssay AID463173 (ICCB-Longwood Screening Facility, Harvard Medical School, 2010) come the findings set out here.

Hit rate of the full screen: of about 52,000 compounds, about 1,700 (3.3%) were called active. This is one part of a sample in which actives are shown more often than they occur. No stated cut-off is given here; in the data, active means survival mostly below about 52% (no sharp cut-off); inactive means mostly above about 56%.

The assay deals with Wild type. The assay is described as follows: S. aureus survival, RN4220 and DeltatarO strains – OD600, teichoic acid synthesis inhibitors, primary screen (AID 463173). The settings on record: S. aureus RN4220 wild type/DeltatarO growth, OD600, 18 h, stronger effect = lower value, screened at 18.75 µg/mL (by protocol).
`CCOC(=O)c1cccc(NC(=O)NCCc2c(C)nn(C)c2C)c1`: the survival was 63% (inactive).

On to `Cc1ccc(N(C)C(=O)c2noc3c2CCCCC3)cc1C`, for which the survival was 73% (inactive).

As for `CC(C)CN(CCCNC(=O)c1cc(=O)[nH]c2ccc(S(=O)(=O)N3CCCCCC3)cc12)CC(C)C`, the survival was 68% (inactive).

In the case of `CC(=O)NCCNc1nc2c(-c3ccc(C)cc3)nnn2c2ccccc12`, the survival was 82% (inactive).

As to `Cc1cccc(NS(=O)(=O)c2ccc3nc(-c4ccccc4)[nH]c3c2)c1C`, the survival was 129% (inactive).

As for `CCc1ccccc1Nc1nn2c(=O)c3ccc(C(=O)NCc4ccc(C)cc4)cc3nc2s1`, the survival is 92% (inactive).

On to `Cc1oc(-c2ccc(Cl)cc2)nc1Cn1c(=O)cc(C)c2c(C)nn(-c3ccccc3)c21`, for which the survival is 83% (inactive).

Take `NC(=O)C1CCN(C(=O)CSc2nc(O)cc(=O)[nH]2)CC1`: the survival is 97% (inactive).

Take `CC(C)C(=O)Nc1ccccc1C(=O)OCc1cc(=O)n2nc(C3CC3)sc2n1`: the survival was 100% (inactive).

On to `Cn1cc(-c2cc3n(n2)CCC(=O)N3CCCC(=O)Nc2ccccc2Cl)c2ccccc21`, for which the survival is -6% (active).

Take `CCC(C)Nc1sc(S(=O)(=O)CC)nc1S(=O)(=O)c1ccc(C)cc1` (centres undefined): the survival is 78% (inactive).

As to `COC(=O)c1cc2oc(C)cc2n1Cc1cc(C)ccc1C`, the survival was -2% (active).

On to `COc1cccc(-c2nnc(SCC(=O)N3c4ccccc4Sc4ccccc43)o2)c1`, for which the survival is 11% (active).

For the molecule `CCSc1oc(-c2ccc(F)cc2)nc1S(=O)(=O)c1ccc(C)cc1`, the survival is 41% (inactive).

For the molecule `CCOC(=O)c1cnc2ccc(OCC)cc2c1Nc1cc(Cl)c(OC)cc1OC`, the survival was 60% (inactive).

`CCCCSc1nnc2n(-c3cccc(C)c3)c(=O)c3c4c(sc3n12)CCCC4`: the survival was -1% (active).

Regarding `Cc1sc2c(c1C)c(=O)n(CCc1ccccc1)c(=O)n2Cc1ccc(C(C)(C)C)cc1`, the survival is 85% (inactive).

For `CCN1c2ccccc2-c2nc(SCC(=O)NCc3ccc(C)cc3)ncc2S1(=O)=O`, the survival is 79% (inactive).

As for `Cc1ccc(CSc2nc3ccncc3n2Cc2nc(-c3ccc(Cl)cc3)oc2C)cc1`, the survival was 68% (inactive).

`CCCCCS(=O)(=O)c1oc(-c2cccs2)nc1S(=O)(=O)c1ccc(C)cc1`: the survival was 11% (active).

With `O=C(Nc1ccc(N2CCOCC2)c(C(=O)O)c1)c1ccc(Br)cc1`, the survival is 0% (active).

On to `COC(=O)CSc1nc(-c2ccc(F)cc2)cc(C(F)(F)F)n1`, for which the survival was 123% (inactive).

As to `CCCCCCn1c(CNC(=O)c2ccccc2)nc2ccccc21`, the survival was 91% (inactive).

Turning to `Cc1ccc(C)c(N2CCN(c3nc4ccc(C)cc4nc3-n3nc(C)cc3C)CC2)c1`, the survival is 86% (inactive).

For the molecule `O=C(CN1C(=O)c2ccccc2Sc2ccc(C(=O)N3CCOCC3)cc21)Nc1ccc(Cl)cc1F`, the survival is 73% (inactive).

As to `CCOC(=O)Cn1c(=O)n(CC2CCCO2)c2nc(-c3ccc(CC)cc3)nc(C(N)=O)c21` (centres undefined), the survival was 81% (inactive).

Take `O=C(/C=C/c1ccco1)OCCN1CCOCC1`: the survival is 92% (inactive).

Turning to `CC(=O)Nc1ccc(S(=O)(=O)NC2=NCN(C(C)C)CN2)cc1`, the survival was 143% (inactive).

As for `CCOC(=O)c1ccccc1NC(=O)Cn1c(=O)n(-c2ccc(CC)cc2)c(=O)c2c(C)c(C(=O)N(C)C)sc21`, the survival is -2% (active).

In the case of `CCOc1ccc(NC(=O)c2c(NC(=O)Cc3ccccc3)sc3c2CCCC3)cc1`, the survival is 69% (inactive).

For `COc1cc(NC(=O)N2CCC(CN3CCc4ccccc4C3)CC2)cc(OC)c1`, the survival is 81% (inactive).

For the molecule `COc1ccc(-c2nc(CSc3nnc(C)n4c3cc3oc(C)cc34)c(C)o2)cc1OC`, the survival is 89% (inactive).

On to `CCCc1ccc(-c2ccc(C(=O)Oc3ccc(Br)cc3)cc2)nc1`, for which the survival is 140% (inactive).

Take `CCOC(=O)C1CCCN(C(=O)c2ccc(C)c(NC(=O)c3nsc4ccccc34)c2)C1` (centres undefined): the survival was 123% (inactive).

For the molecule `CCOC(=O)C1CCN(C(c2ccccc2OC)c2c(O)cc(C)n(CCOC)c2=O)CC1` (centres undefined), the survival is 70% (inactive).

With `CCn1cc(C(=O)N2CCN(c3cc(C)ccc3C)CC2)c(=O)c2cc(S(=O)(=O)N3CCOCC3)ccc21`, the survival was 81% (inactive).

For the molecule `CCN1C(=O)SC(CC(=O)O)C1=O` (centres undefined), the survival was 99% (inactive).

Take `Cc1ccc(CN2CCCN(Cc3c(C)cc(C)cc3C)S2(=O)=O)cc1`: the survival was 63% (inactive).

As to `CCOc1ccc(-c2nnc(SCC(=O)NCCc3ccccc3)nc2-c2ccc(OCC)cc2)cc1`, the survival was 73% (inactive).

For `CCOC(=O)c1c(C)[nH]c(C)c1S(=O)(=O)N1CCC(C(=O)Nc2ccc(C)c(Cl)c2)CC1`, the survival is 63% (inactive).

For the molecule `Oc1c(C(c2ccc(F)cc2)N2CCN(Cc3ccccc3)CC2)sc2nc(-c3ccco3)nn12` (centres undefined), the survival is 89% (inactive).

With `CCCCn1c(SCc2ccccc2C)nc2ccsc2c1=O`, the survival was 136% (inactive).

For `CCc1cccc(NC(=O)CNS(=O)(=O)c2ccc3nc(C)sc3c2)c1`, the survival was 72% (inactive).

Take `CCOc1ccc(-c2cnc(NCc3cccc(Cl)c3)n2C)cc1`: the survival was 52% (inactive).

On to `CN1CCN(C(=O)C(=O)Nc2c3c(nn2-c2ccc(Cl)cc2)CSC3)CC1`, for which the survival is 71% (inactive).

Take `CCOC(=O)C1CCN(C(=O)c2ccc(-n3ccc4ccccc43)s2)CC1`: the survival was 71% (inactive).

Regarding `CCN(C(=O)Cn1ncc2c(=O)oc3ccc(C)cc3c21)c1cc(OC)ccc1OC`, the survival was 86% (inactive).

Turning to `COc1cccc(Cn2c(=O)n(Cc3ccccc3)c(=O)c3c2c2cc(OC)ccc2n3C)c1`, the survival was 57% (inactive).

For `COc1ccc(C(=O)N2CCC(C(=O)Nc3ccc(Cl)cc3)CC2)cc1`, the survival was 122% (inactive).

With `COc1ccc(-c2nc3ccccc3n2Cc2ccc(C(C)C)cc2)cc1`, the survival is -8% (active).

`O=C(Cn1ccc2cc(S(=O)(=O)N3CCCCCC3)ccc21)NCCc1ccccc1Cl`: the survival is 72% (inactive).

For `COc1cc(C(=O)N2CC(=O)Nc3ccc(C)cc3C2c2ccc(F)cc2)cc(OC)c1OC` (centres undefined), the survival is 147% (inactive).

Take `CCc1ccc(CNc2ccc3c(c2)ncn3C(C)(C)C)cc1`: the survival was -16% (active).

As to `Cc1cc(N2CCN(c3cccc(C(F)(F)F)c3)CC2)n2nc(-c3ccccc3)nc2n1`, the survival is 87% (inactive).

For the molecule `COc1ccc(N2CCN(C(=O)CCS(=O)(=O)c3cc4c(cc3Cl)NC(=O)CO4)CC2)cc1`, the survival is 85% (inactive).

As to `CSc1ccccc1NC(=O)C1=CC(c2ccc3c(c2)OCO3)=NS(=O)(=O)N1C`, the survival is 87% (inactive).

On to `CCOc1ccccc1NC(=O)Cc1coc2c(C)c(C)ccc12`, for which the survival was 114% (inactive).

Regarding `CC(=O)N1CCC(N(Cc2ccc(C)o2)C(=O)Nc2ccc(C)cc2)CC1`, the survival is 70% (inactive).

In the case of `COCCNC(=O)CN1C(=O)CCn2nc(-c3cn(C)c4ccccc34)cc21`, the survival was 64% (inactive).

For the molecule `CCc1cccc(NS(=O)(=O)c2ccc3c(c2)CC(C)N3C(=O)C2CC2)c1` (centres undefined), the survival was 80% (inactive).

In the case of `CCc1ccccc1NC(=O)Cn1nc(C(F)(F)F)c2c1CCCC2`, the survival is 84% (inactive).

On to `O=C(NCC1CCCO1)C1CC(=O)N(c2ccccc2)C1` (centres undefined), for which the survival is 123% (inactive).

Consider `Cc1ccc(C)c(NC(=O)CCNS(=O)(=O)c2ccc3c(c2)CCCC(=O)N3)c1`, for which the survival was -6% (active).

Turning to `O=C(Nc1cccs1)Nc1cc(C(F)(F)F)ccc1Cl`, the survival was 26% (inactive).

As to `CC(C)(C)OC(=O)N1CCC(c2c(C(=O)NCCN3CCOCC3)cnn2-c2ccc(F)cc2)CC1`, the survival was 89% (inactive).

With `COC(=O)C(C)n1nnc2sc(-c3ccccc3)cc2c1=O` (centres undefined), the survival is 88% (inactive).

On to `CC(=O)N1CCC2(CC1)OC(=O)C(C)=C2C(=O)NCc1ccccc1Cl`, for which the survival is 70% (inactive).

For `Cc1ccc(Cn2c(-c3ccccc3)nc3ccccc32)cc1`, the survival was 8% (active).

Take `CS(=O)(=O)c1ccc(-c2nn[nH]n2)cc1`: the survival was 103% (inactive).

Turning to `CN(Cc1ccccc1)C(C(=O)NC1CCCCC1)c1ccc(Cl)cc1` (centres undefined), the survival is 74% (inactive).

Consider `CCN(C(=O)CSc1nc2ccccc2n1CC(=O)Nc1ccc(F)cc1F)c1ccccc1`, for which the survival is 73% (inactive).

As to `CCOc1ccc(NC(=O)CCSc2nc(-c3ccc4c(c3)OCO4)cc(C(F)(F)F)n2)cc1`, the survival was 72% (inactive).

As to `Cc1cc(C(=O)NCc2ccccc2)c2c(C)nn(-c3cccc(F)c3)c2n1`, the survival is 14% (active).

Turning to `CC(CNC(=O)c1csc2c1CCCCC2)c1ccccc1` (centres undefined), the survival was 0% (active).

With `Cc1ccc(OCCCCn2cnc3ccccc32)cc1`, the survival is 29% (active).

`Cc1cc(C)cc(NC(=O)CSc2nccn2-c2ccccc2)c1`: the survival was 135% (inactive).

In the case of `COC(=O)c1ccc2c(=O)n(CCCCCC(=O)N3CCN(c4ccc(OC)cc4)CC3)c(=O)[nH]c2c1`, the survival is 66% (inactive).

For `COc1ccc2c(c1)c1c(c(=O)n(CCc3ccccc3)c(=O)n1Cc1cccc(F)c1)n2C`, the survival is 63% (inactive).

As for `CCN(CC)CCCNC(=O)c1ccc2c(c1)sc1nc(-c3ccc(C)cc3)cn12`, the survival was 8% (active).

Regarding `COC(=O)CCN(C(=O)c1c(C)oc2ncnc(N3CCOCC3)c12)c1ccccc1`, the survival is 0% (active).

Take `CCC1CCCCN1S(=O)(=O)c1cc2c3c(c1)CC(=O)N3CCC2` (centres undefined): the survival is 95% (inactive).

For `Cc1cccc(N2CCN(S(=O)(=O)c3ccc(F)c(C(=O)Nc4ccc(C(C)C)cc4)c3)CC2)c1C`, the survival was 75% (inactive).

As for `Cc1ccc(C)c(Cn2c(=O)n(Cc3ccc4c(c3)OCO4)c(=O)c3oc4ccccc4c32)c1`, the survival is 89% (inactive).

Consider `Cc1oc2ncnc(N3CCCCC3)c2c1C(=O)NCC1CCN(Cc2ccc(F)cc2)CC1`, for which the survival was 90% (inactive).

`Cc1c(Cl)cccc1NC(=O)Cn1cnc2nc3c(cc2c1=O)CCCC3`: the survival was 131% (inactive).

Take `O=C(c1cc2ccc3cccnc3c2[nH]1)N1CCN(c2ccc(Cl)cc2)CC1`: the survival is 91% (inactive).

As to `COc1ccc(CNCc2ccc3c(c2)n(C)c(=O)n3C)cc1`, the survival was 90% (inactive).

As to `Cc1cccc(CNC(=O)Cn2ccc3cc(S(=O)(=O)N4CCC(C)CC4)ccc32)c1`, the survival is 67% (inactive).

In the case of `CCOc1ccc(NC(=O)C(=O)NCCc2sc(-c3ccc(C)cc3)nc2C)cc1`, the survival was 55% (inactive).

`COc1ccc(NC(=O)Nc2nnc(N(CC(C)C)CC(C)C)s2)c(OC)c1`: the survival was 96% (inactive).

Consider `COc1ccc(-c2nc3ccccc3s2)cc1NC(=O)COc1cccc(C)c1`, for which the survival is 39% (inactive).

Regarding `COc1ccc2ncc3c(-c4ccccc4)nn(-c4ccc(C)c(C)c4)c3c2c1`, the survival was 0% (active).

Take `CCCCc1ccc(NC(=O)CSc2nc3ccccc3nc2N2CCCCC2)cc1`: the survival was 41% (inactive).

Turning to `Cc1cc(-n2c(C)nc3ccccc3c2=O)ccc1NC(=O)c1ccc(C)c([N+](=O)[O-])c1`, the survival was 10% (active).
